The source made the active and inactive calls. Rule for the calls: active = hit-call score of the fitted dose curve at least 0.9, where 1 is the maximum; inactive = score below 0.9.
Assays:
Conditions in all cases: mRNA level, 48 h; actives raise or lower the signal
[1] = read-out: DNA damage-inducible transcript 3 (DDIT3), DDIT3 (gene 1649); assay: LTEA_HepaRG_DDIT3: Life Technologies and Expression Analysis (LTEA) Assay for DNA damage-inducible transcript 3 (DDIT3) using HepaRG (AID 2283488)
Method in brief: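 Cells are human HepaRG liver cells treated for 48 h with eight half-log concentrations up to 100 uM in 0.5% DMSO. Transcript levels come from qRT-PCR normalized to three housekeeping genes, with activity fitted in both directions relative to vehicle.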

[2] = read-out: Pro-epidermal growth factor (Homo sapiens) (UniProt P01133); assay: LTEA_HepaRG_EGF: Life Technologies and Expression Analysis (LTEA) Assay for Epidermal growth factor (EGF) using HepaRG (AID 2283489)
Method in brief: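 Concentration-response mRNA assay: HepaRG cells dosed 48 h (max 100 uM, 0.5% DMSO), EGF measured by qRT-PCR and normalized to ACTB/GAPDH/POLR2A.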

[3] = read-out: Early growth response protein 1 (EGR1) transcription factor, EGR1 (gene 1958); assay: LTEA_HepaRG_EGR1: Life Technologies and Expression Analysis (LTEA) Assay for Early growth response protein 1 (EGR1) transcription factor using HepaRG (AID 2283490)
Method in brief: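 EGR1 expression change in human HepaRG after 48 h chemical exposure, assessed by housekeeping-normalized qRT-PCR; concentration-response up to 100 uM, fitted in both directions against DMSO controls.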

[4] = read-out: Ezrin (EZR), EZR (gene 7430); assay: LTEA_HepaRG_EZR: Life Technologies and Expression Analysis (LTEA) Assay for Ezrin (EZR) using HepaRG (AID 2283491)
Method in brief: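 HepaRG, 48 h chemical exposure, 8-pt half-log series from 100 uM, 0.5% DMSO vehicle, duplicates. Read-out: EZR mRNA by TaqMan qRT-PCR (Fluidigm array), housekeeping-normalized; bidirectional curve fit vs DMSO baseline.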

[5] = read-out: Cytochrome P450 3A7 (Homo sapiens) (UniProt P24462); assay: LTEA_HepaRG_CYP3A7: Life Technologies and Expression Analysis (LTEA) Assay for CYP3A7 using HepaRG (AID 2283492)
Method in brief: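 qRT-PCR of CYP3A7 in HepaRG lysates after 48 h treatment; concentration-response (8 points, max 100 uM) analysed bidirectionally relative to 0.5% DMSO controls.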

CYP3A5 (gene 1577) = assay: LTEA_HepaRG_CYP3A5: Life Technologies and Expression Analysis (LTEA) Assay for CYP3A5 using HepaRG (AID 2283493)
Method in brief: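 Human HepaRG hepatic cells receive 48 h chemical treatment at eight concentrations (half-log steps from 100 uM) in 0.5% DMSO. Expression of CYP3A5 is quantified by Fluidigm qRT-PCR and normalized to three reference genes.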

[6] = read-out: Fatty Acid-Binding Protein 1 (FABP1), FABP1 (gene 2168); assay: LTEA_HepaRG_FABP1: Life Technologies and Expression Analysis (LTEA) Assay for Fatty Acid-Binding Protein 1 (FABP1) using HepaRG (AID 2283494)
Method in brief: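 Values reflect bidirectional concentration-response fitting of FABP1 mRNA change against 0.5% DMSO controls. Human HepaRG cultures received eight half-log doses (top 100 uM) for 48 h; expression quantified by TaqMan qRT-PCR with housekeeping-gene normalization.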

[7] = read-out: Cytochrome P450 4A22 (Homo sapiens) (UniProt Q5TCH4); assay: LTEA_HepaRG_CYP4A22: Life Technologies and Expression Analysis (LTEA) Assay for Cytochrome P450 4A22 (CYP4A22) using HepaRG (AID 2283495)
Method in brief: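 Concentration-response (8 points, max 100 uM, 0.5% DMSO) in human HepaRG liver cells after 48 h exposure. CYP4A22 mRNA by TaqMan qRT-PCR with housekeeping-gene normalization.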

[8] = read-out: Cytochrome P450 7A1 (Homo sapiens) (UniProt P22680); assay: LTEA_HepaRG_CYP7A1: Life Technologies and Expression Analysis (LTEA) Assay for Cytochrome P450 7A1 (CYP7A1) using HepaRG (AID 2283496)
Method in brief: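 HepaRG, 48 h exposure, 8-pt half-log series from 100 uM, 0.5% DMSO vehicle, duplicates. Readout: TaqMan qRT-PCR mRNA vs three housekeeping genes; bidirectional curve fit against DMSO baseline.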

[9] = read-out: Glutathione S-Transferase (GSTA2), GSTA2 (gene 2939); assay: LTEA_HepaRG_GSTA2: Life Technologies and Expression Analysis (LTEA) Assay for Glutathione S-Transferase (GSTA2) using HepaRG (AID 2283497)
Method in brief: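 Oxidative-stress marker GSTA2 is quantified by TaqMan qRT-PCR in HepaRG cultures treated 48 h across an eight-point range to 100 uM. Expression is normalized to endogenous controls and compared with 0.5% DMSO vehicle.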

[10] = read-out: Glutamate-cysteine ligase catalytic (GCLC), GCLC (gene 2729); assay: LTEA_HepaRG_GCLC: Life Technologies and Expression Analysis (LTEA) Assay for Glutamate-cysteine ligase catalytic (GCLC) using HepaRG (AID 2283498)
Method in brief: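 Oxidative-stress marker GCLC is measured as mRNA change in human HepaRG liver cells after 48 h chemical treatment in 0.5% DMSO, eight concentrations from 100 uM. Activity is fitted bidirectionally against vehicle.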

[11] = read-out: growth arrest and DNA damage 45 (GADD45G), GADD45G (gene 10912); assay: LTEA_HepaRG_GADD45G: Life Technologies and Expression Analysis (LTEA) Assay for growth arrest and DNA damage 45 (GADD45G) using HepaRG (AID 2283499)
Method in brief: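 Concentration-response in HepaRG: 48 h dosing, 0.5% DMSO, highest level 100 uM. GADD45G expression by qRT-PCR, normalised to endogenous controls; bidirectional fit to DMSO.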

[12] = read-out: Glutamate-cysteine ligase regulatory (GCLM), GCLM (gene 2730); assay: LTEA_HepaRG_GCLM: Life Technologies and Expression Analysis (LTEA) Assay for Glutamate-cysteine ligase regulatory (GCLM) using HepaRG (AID 2283500)
Method in brief: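 Endpoint is GCLM transcript level by qRT-PCR, normalized to three housekeeping genes, after 48 h chemical exposure of human HepaRG cells (0.5% DMSO vehicle, top 100 uM, half-log dilutions). Fitting was bidirectional relative to DMSO.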

[13] = read-out: Glutathione S-transferase M3 (GSTM3), GSTM3 (gene 2947); assay: LTEA_HepaRG_GSTM3: Life Technologies and Expression Analysis (LTEA) Assay for Glutathione S-transferase M3 (GSTM3) using HepaRG (AID 2283501)
Method in brief: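 Expression of GSTM3 is determined by qRT-PCR in human liver HepaRG cells treated 48 h with an 8-point half-log range from 100 uM in 0.5% DMSO.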

[14] = read-out: Heat shock 70 kDa protein 1 (HSPA1A), gene 3303; assay: LTEA_HepaRG_HSPA1A: Life Technologies and Expression Analysis (LTEA) Assay for Heat shock 70 kDa protein 1 (HSPA1A) using HepaRG (AID 2283502)
Method in brief: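 Cells were plated and cultured for 48 h, then switched to serum-free induction medium. Chemicals were added at eight half-log concentrations up to 100 uM for 48 h. RNA was then isolated and HSPA1A measured by qRT-PCR with bidirectional curve fitting against DMSO.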

[15] = read-out: Hypoxia-inducible factor 1-alpha (Homo sapiens) (UniProt Q16665); assay: LTEA_HepaRG_HIF1A: Life Technologies and Expression Analysis (LTEA) Assay for Hypoxia-inducible factor 1 (HIF1A) Trancription factor using HepaRG (AID 2283503)
Method in brief: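 HIF1A transcript level read by qRT-PCR (ACTB, GAPDH, POLR2A normalization) after 48 h chemical exposure of HepaRG cultures. Eight half-log concentrations, top 100 uM, 0.5% DMSO vehicle, duplicates; bidirectional curve fit against DMSO baseline.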

[16] = read-out: 3-Hydroxy-3-Methylglutaryl-CoA Synthase 2 (HMGCS2), HMGCS2 (gene 3158); assay: LTEA_HepaRG_HMGCS2: Life Technologies and Expression Analysis (LTEA) Assay for 3-Hydroxy-3-Methylglutaryl-CoA Synthase 2 (HMGCS2) using HepaRG (AID 2283504)
Method in brief: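 This steatosis marker was read as HMGCS2 mRNA change in HepaRG cells treated 48 h with up to 100 uM chemical. Normalisation used housekeeping genes; activity in either direction was fitted relative to 0.5% DMSO vehicle.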

HGF (gene 3082) = assay: LTEA_HepaRG_HGF: Life Technologies and Expression Analysis (LTEA) Assay for Hepatocyte Growth Facto (HGF) using HepaRG (AID 2283505)
Method in brief: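 Using HepaRG monolayers kept in 0.5% DMSO, chemicals were tested in duplicate over eight half-log concentrations from 100 uM for 48 h. Endpoint: HGF mRNA change relative to DMSO, normalized to ACTB/GAPDH/POLR2A.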

[17] = read-out: Insulin Like Growth Factor 1 (IGF1), IGF1 (gene 3479); assay: LTEA_HepaRG_IGF1: Life Technologies and Expression Analysis (LTEA) Assay for Insulin Like Growth Factor 1 (IGF1) using HepaRG (AID 2283506)
Method in brief: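 Cells are thawed, plated and cultured 48 h, then exposed in duplicate to chemical (highest 100 uM, half-log steps, 0.5% DMSO) for another 48 h. Total RNA is analysed by Fluidigm qRT-PCR for IGF1 expression relative to vehicle.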

[18] = read-out: Intercellular Adhesion Molecule 1 (ICAM1), ICAM1 (gene 3383); assay: LTEA_HepaRG_ICAM1: Life Technologies and Expression Analysis (LTEA) Assay for Intercellular Adhesion Molecule 1 (ICAM1) using HepaRG (AID 2283507)
Method in brief: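 Using the human liver line HepaRG, compounds are tested in duplicate over 48 h at concentrations up to 100 uM. Expression is determined by TaqMan qRT-PCR, normalized to endogenous controls, and analysed relative to 0.5% DMSO vehicle.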

Measured: AC50

Sequence of Hypoxia-inducible factor 1-alpha (Homo sapiens) (Q16665 whole entry, looked up): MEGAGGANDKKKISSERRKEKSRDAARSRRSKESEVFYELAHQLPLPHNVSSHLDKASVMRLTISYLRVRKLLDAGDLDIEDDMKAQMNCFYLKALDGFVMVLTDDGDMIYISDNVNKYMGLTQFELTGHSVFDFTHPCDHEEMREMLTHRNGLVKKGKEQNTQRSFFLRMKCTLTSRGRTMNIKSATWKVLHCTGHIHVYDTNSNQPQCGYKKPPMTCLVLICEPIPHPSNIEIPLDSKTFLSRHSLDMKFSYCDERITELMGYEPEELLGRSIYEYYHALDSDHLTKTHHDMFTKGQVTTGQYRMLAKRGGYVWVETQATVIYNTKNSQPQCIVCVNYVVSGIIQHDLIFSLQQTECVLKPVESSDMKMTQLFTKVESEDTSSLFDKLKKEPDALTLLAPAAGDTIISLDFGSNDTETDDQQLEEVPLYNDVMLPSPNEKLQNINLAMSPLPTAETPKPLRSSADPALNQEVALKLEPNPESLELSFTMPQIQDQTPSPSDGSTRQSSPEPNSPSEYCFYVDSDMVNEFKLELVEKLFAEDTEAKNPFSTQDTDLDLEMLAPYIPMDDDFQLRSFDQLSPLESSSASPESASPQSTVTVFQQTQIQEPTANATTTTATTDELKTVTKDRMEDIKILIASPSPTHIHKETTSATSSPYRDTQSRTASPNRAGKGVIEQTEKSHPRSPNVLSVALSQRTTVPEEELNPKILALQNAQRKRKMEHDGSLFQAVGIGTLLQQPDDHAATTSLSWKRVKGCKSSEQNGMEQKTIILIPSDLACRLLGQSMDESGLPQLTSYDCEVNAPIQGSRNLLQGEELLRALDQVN
Sequence of Cytochrome P450 3A7 (Homo sapiens) (P24462 whole entry, looked up): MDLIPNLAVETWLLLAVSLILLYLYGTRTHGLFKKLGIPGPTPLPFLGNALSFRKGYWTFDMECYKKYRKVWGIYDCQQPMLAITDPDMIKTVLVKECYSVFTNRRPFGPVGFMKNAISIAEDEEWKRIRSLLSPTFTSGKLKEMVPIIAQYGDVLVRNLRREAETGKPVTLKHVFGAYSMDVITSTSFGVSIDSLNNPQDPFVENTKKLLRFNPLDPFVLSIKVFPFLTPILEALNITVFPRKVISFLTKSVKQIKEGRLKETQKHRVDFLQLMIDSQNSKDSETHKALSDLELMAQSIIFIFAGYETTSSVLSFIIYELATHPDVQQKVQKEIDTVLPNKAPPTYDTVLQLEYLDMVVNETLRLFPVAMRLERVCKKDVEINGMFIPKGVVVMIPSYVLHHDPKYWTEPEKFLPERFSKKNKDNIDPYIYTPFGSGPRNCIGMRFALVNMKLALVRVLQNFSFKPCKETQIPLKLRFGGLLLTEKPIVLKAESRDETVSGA

COc1ccc([N+](=O)[O-])cc1N
inactive: all assays above

Nc1cccc2c(N)cccc12
active: [6] 50 µM | [8] 10.1 µM | [9] 50 µM
not listed: CYP3A5 (gene 1577)
inactive: all other assays above

CCN(CC)CCNc1ccc(CNC=O)c2sc3ccc(OC)cc3c(=O)c12
active: [3] 88.2 µM | [4] 76.2 µM | [5] 3.36 µM | CYP3A5 (gene 1577) 50 µM | [6] 21.5 µM | [7] 25.7 µM | [8] 21.7 µM | [9] 81.8 µM | [10] 50 µM | [11] 50 µM | [14] 9.92 µM | [15] 75.5 µM | [16] 74.3 µM | [17] 85.6 µM | [18] 62.6 µM
inactive: [1] | [12] | [13] | HGF (gene 3082)

CC(C)(C)c1cc(C(C)(C)C)c(O)c(C(C)(C)C)c1
active: [5] 10.9 µM | [6] 14.1 µM | [8] 16.6 µM | [16] 21 µM
not listed: [2]
inactive: all other assays above

CC(=O)CC(C)(C)O
inactive: all assays above

NC(=O)N1C(=O)C(C(=O)c2cc(Cl)cs2)c2cc(F)c(Cl)cc21 (stereo not given)
active: [1] 22.9 µM | [2] 50 µM | [3] 79.3 µM | [5] 24.8 µM | CYP3A5 (gene 1577) 13 µM | [7] 24.1 µM | [8] 16.6 µM | [9] 19.5 µM | [10] 34.1 µM | [11] 30.4 µM | [14] 72.3 µM | [15] 22.7 µM | [16] 20.7 µM | [17] 24.8 µM | [18] 19.9 µM
inactive: [4] | [12] | [13] | HGF (gene 3082)

COCC(C)OCC(C)O (stereo not given)
not listed: CYP3A5 (gene 1577)
inactive: all other assays above

CC(=O)NC1(c2cccc(F)c2)CCN(CC[C@@]2(c3ccc(Cl)c(Cl)c3)CN(c3ccccc3)C(=O)CO2)CC1
active: [1] 41.5 µM | [3] 72.4 µM | [4] 41.5 µM | [5] 4.05 µM | [7] 3.17 µM | [8] 38 µM | [9] 65.1 µM | [11] 41.5 µM | [14] 27.9 µM | [17] 13.1 µM | [18] 49 µM
inactive: [2] | [6] | [10] | [12] | [13] | [15] | [16] | HGF (gene 3082)

CCCCCCC(=O)O
not listed: CYP3A5 (gene 1577)
inactive: all other assays above

CC(O)CO (stereo not given)
not listed: CYP3A5 (gene 1577)
inactive: all other assays above

CC[C@H](C)[C@@H](C(=O)O)n1sc2ccccc2c1=O
active: [15] 0.372 µM
not listed: CYP3A5 (gene 1577)
inactive: all other assays above

O=C(O)c1ccccc1C(c1ccc(O)cc1)c1ccc(O)cc1
not listed: [2]
inactive: all other assays above

From PubChem BioAssay (EPA / NIEHS)
